Screening results deposited in PubChem BioAssay by Sanford-Burnham Center for Chemical Genomics.
Only a selection was taken, and hits are over-represented in it overall.
Artemis endo inh – Artemis (human) endonuclease inhibition; Q96SD1; AID 686954; hit rate 0.78% among 30,000; recombinant Artemis, quenched FAM hairpin cleavage fluorescence; inhibition, % at 10 µM;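 active = at 10 µM dose, at least 30% inhibition, measured as corrected fluorescence normalized to stimulator and neutral control wells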
Numbers without * were called inactive.

For CNP(=S)(NC)OCCOc1ccc(OC)cc1 the results were Artemis endo inh -4.
For CCCC(=O)C1C(=O)NC(=O)NC1=O the results were Artemis endo inh -10.
CN(CC(=O)Nc1ccccc1-c1ccccc1)C1CCCCC1 was read as Artemis endo inh 5.
For CC(Cc1ccccc1)[n+]1cc(/N=C(\[O-])Nc2ccccc2)on1 (centres undefined) the results were Artemis endo inh 1.
`O=c1c2ccccc2nc(-c2cccs2)n1-c1ccccc1` gave Artemis endo inh 3.
For CCOC(=O)c1c(-n2c(C)cc(/C=C3/C(=O)NC(=O)N(CC)C3=O)c2C)sc2c1CCCC2 the results were Artemis endo inh 35*.
Screening C=CP(=O)(O)c1ccccc1 returned Artemis endo inh 8.
CN(C)CC#CCOCCOCCC#N was read as Artemis endo inh -5.
CC1=CC(=C2C(=O)NC(=S)NC2=O)C=C(C(F)(F)F)N1C was read as Artemis endo inh -4.
Cc1ccc(N2C(=O)/C(=C/N3CCN(C(=O)c4ccco4)CC3)C(=O)NC2=S)cc1C was read as Artemis endo inh 31*.
CCN(CC)CCN=C(C)c1c(O)n(-c2ccccc2OC)c(=O)[nH]c1=O was read as Artemis endo inh 2.
CCn1nc(-c2cccs2)nc2c(=O)n(C)c(=O)nc1-2 was read as Artemis endo inh 71*.
Screening CC(=O)OC1(c2ccccc2)CCN(C)C(C)C1C (centres undefined) returned Artemis endo inh -4.
O=C(CNS(=O)(=O)c1ccc(Br)s1)N1CCC2(CC1)OCCO2 was read as Artemis endo inh -4.
`FC(F)(F)c1cccc(-n2nnnc2C2(N3CCOCC3)CCCCC2)c1` gave Artemis endo inh 8.
